Measured values published in PubChem BioAssay AID540303 (National Center for Advancing Translational Sciences (NCATS), 2011).
Hit rate of the full screen: of about 330,000 compounds, about 1,000 (0.3%) were called active. A call without a number means that no potency is given here. Inconclusive results (about 3%) are left out. Calls follow the shape of the dose curve; as a rule, active = well fitted inhibition curve with a large enough effect; inconclusive = small, poorly fitted or top-dose-only effect; inactive = no such curve, though single readings can be large or run the other way; tested in mouse RAW 264.7 cells. This excerpt belongs to a sample that is enriched for actives.

Experiment: qHTS for Inhibitors of Cell Surface uPA Generation; also: nearly all actives have a fitted effect of over 55% in size
Details: cell surface uPA generation assay; series mostly up to 38.3 µM
Procedure, shortened: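 Intracellular ATP by ATPlite luminescence serves as read-out: inhibited cell-surface uPA generation prevents LF translocation, preserving ATP. Murine RAW 264.7 macrophages were treated 24 h at 37 C with five-fold serial dilutions, up to 38.3 uM final.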
Potency is read from the fitted curve at half-maximal effect.

Question: Which Potency does the source give for `CCCCOc1ccc(CSC(=N)N)cc1[N+](=O)[O-]` here?
Answer: The Potency was “inactive”.

Question: Which Potency does the source give for `C/C(=N\Nc1ccc(Cl)nn1)c1ccccc1O` here?
Answer: Its Potency is “inactive”.

Question: For `CCOC(=O)c1c(C)[nH]c(C)c1S(=O)(=O)N(C)CC(=O)Nc1ccccc1C`, which Potency is on record?
Answer: Its Potency is “inactive”.

Question: Which Potency does the source give for `Cc1c(NS(=O)(=O)c2cccc(C(=O)Nc3ccc(SC(F)F)cc3)c2)c(=O)n(-c2ccccc2)n1C` here?
Answer: Its Potency is “inactive”.

Question: For `CCN(CC)CCNC(=O)c1ccc(NC(=O)c2cc(-c3ccncc3)nc3ccccc23)cc1`, which Potency is on record?
Answer: The Potency was 10 µM (active).

Question: For `O=C(NCCCn1ccnc1)c1cc(-c2ccccc2)on1`, which Potency is on record?
Answer: Its Potency is 5.62 µM (active).

Question: Which Potency does the source give for `COc1ccc(Br)cc1/C=N/Nc1ccc(S(=O)(=O)Nc2ccccc2C(=O)O)cc1[N+](=O)[O-]` here?
Answer: The Potency was “inactive”.

Question: Which Potency does the source give for `O=C(NCC1(N2CCCCC2)CCCCC1)c1cccc(S(=O)(=O)Nc2ccccc2Cl)c1` here?
Answer: The Potency was “inactive”.

Question: Which Potency does the source give for `COc1ccc(CNC(=O)C2CCCC2)cc1` here?
Answer: Its Potency is “inactive”.

Question: With `O=C(Nc1ccn(CCCNCc2ccc3[nH]ccc3c2)c(=O)n1)OCc1ccccc1` as the molecule, how does the Potency read?
Answer: The Potency was “inactive”.

Question: With `CN1CCN(CCCNC(=O)c2ccc(/C=C3\Oc4ccccc4N(Cc4ccc(Cl)cc4)C3=O)cc2)CC1` as the molecule, how does the Potency read?
Answer: The Potency was “inactive”.

Question: With `COC(=O)C1=CN(Cc2ccc(OC)c(OC)c2)C=C(C(=O)OC)C1c1cccs1` as the molecule, how does the Potency read?
Answer: Its Potency is “inactive”.

Question: For `C[C@@H](NC(=O)[C@@H]1Cc2ccccc2CN1)C(=O)NC1CCCC1`, which Potency is on record?
Answer: The Potency was 7.08 µM (active).

Question: With `Nc1c(C(=O)NCc2ccccc2)nnn1Cc1cccc(Cl)c1` as the molecule, how does the Potency read?
Answer: The Potency was 11.2 µM (active).

Question: Which Potency does the source give for `OCCN1CCN(CCO)C1=S` here?
Answer: Its Potency is “inactive”.

Question: For `COCC(=O)N(C)[C@H]1C[C@H]2c3cc(Oc4ccccc4C)ccc3CCN2C(=O)[C@H]1[C@H](C)O`, which Potency is on record?
Answer: The Potency was “inactive”.

Question: With `O=c1nc(NO)ccn1C1CCCO1` (stereo unspecified) as the molecule, how does the Potency read?
Answer: Its Potency is “inactive”.

Question: For `COc1ccc(S(=O)(=O)N2C[C@H]3CON(C)[C@H]3C[C@H]2c2cccc(Br)c2)cc1`, which Potency is on record?
Answer: Its Potency is “inactive”.

Question: For `C=CCNc1cnn(-c2ccc(C)cc2)c(=O)c1Cl`, which Potency is on record?
Answer: Its Potency is “inactive”.

Question: For `Oc1c(CN2CCCC2)cc(COCc2ccccc2)c2cccnc12`, which Potency is on record?
Answer: The Potency was 4.47 µM (active).

Question: With `COc1ccc(CNc2ncnc3ccccc23)cc1` as the molecule, how does the Potency read?
Answer: The Potency was “inactive”.

Question: For `COc1ccc(-c2ccc3c(c2)C2CC3CCN2CCC#N)cc1` (stereo unspecified), which Potency is on record?
Answer: The Potency was “inactive”.

Question: Which Potency does the source give for `Oc1ccc(Br)cc1C=Nc1ccc2[nH]ncc2c1` here?
Answer: The Potency was “inactive”.

Question: Which Potency does the source give for `COc1ccc(CNc2nc(NCc3ccc(OC)cc3)c3ncn(C4CCCC4)c3n2)cc1` here?
Answer: The Potency was 1.41 µM (active).

Question: For `Cn1cc(C2OC(=O)c3ccccc32)c2ccccc21` (stereo unspecified), which Potency is on record?
Answer: Its Potency is “inactive”.

Question: For `COC(=O)Cc1nc2c(N)nc(N)nc2[nH]c1=O`, which Potency is on record?
Answer: The Potency was “inactive”.

Question: Which Potency does the source give for `COc1ccc2c(c1)O/C(=C\c1ccccc1O)C2=O` here?
Answer: The Potency was “inactive”.

Question: With `O=C(Cc1ccc([N+](=O)[O-])cc1)NCCc1ccc2c(c1)OCO2` as the molecule, how does the Potency read?
Answer: The Potency was “inactive”.

Question: For `Oc1cccc(/C=N/Nc2ccc(Cl)nn2)c1O`, which Potency is on record?
Answer: Its Potency is 2.82 µM (active).

Question: For `COc1ccc(/C=C/C(=O)OCC(=O)N2CCN(S(=O)(=O)c3ccc(C)cc3C)CC2)cc1OC`, which Potency is on record?
Answer: The Potency was “inactive”.

Question: Which Potency does the source give for `Cc1ccn2cc(C(=O)NC3CCN(Cc4ccccc4)CC3)nc2c1` here?
Answer: The Potency was “inactive”.

Question: For `O=C(N/N=C/c1cccc(O)c1)c1cc2c(ccc3ccccc32)o1`, which Potency is on record?
Answer: The Potency was “inactive”.

Question: Which Potency does the source give for `CN(C)C(CNC(=O)c1cc2ccccc2o1)c1ccccc1` (stereo unspecified) here?
Answer: Its Potency is “inactive”.

Question: With `CC(C=Cc1ccccc1)=NNS(=O)(=O)c1ccc([N+](=O)[O-])cc1` as the molecule, how does the Potency read?
Answer: Its Potency is “inactive”.

Question: For `COc1ccc(-c2ccc3c(c2)[C@@H]2C[C@H](N(C)S(=O)(=O)c4ccccc4)[C@H]([C@H](C)O)C(=O)N2CC3)cc1`, which Potency is on record?
Answer: The Potency was “inactive”.

Question: With `CN(C(=O)CSc1nncc2ccccc12)C1CCCCC1` as the molecule, how does the Potency read?
Answer: Its Potency is “inactive”.

Question: Which Potency does the source give for `O=C1/C(=C\c2ccc([N+](=O)[O-])cc2)CS(=O)(=O)C/C1=C/c1ccc([N+](=O)[O-])cc1` here?
Answer: The Potency was “inactive”.

Question: For `COc1ccc(S(=O)(=O)N2CCc3ccccc32)cc1C(=O)Nc1cc(S(C)(=O)=O)ccc1Cl`, which Potency is on record?
Answer: Its Potency is “inactive”.

Question: Which Potency does the source give for `Cc1cc(NC(=O)C(C)SCC(=O)Nc2cccc(S(=O)(=O)N3CCCCCC3)c2)no1` (stereo unspecified) here?
Answer: The Potency was “inactive”.

Question: For `CCC1([N+](=O)[O-])COC(c2ccc(C(C)C)cc2)OC1` (stereo unspecified), which Potency is on record?
Answer: Its Potency is “inactive”.

Question: With `CN(c1ccc2nc3ccccc3c(=O)n2n1)C1CCCCC1` as the molecule, how does the Potency read?
Answer: The Potency was 0.794 µM (active).

Question: Which Potency does the source give for `CC(=O)OC1CCC2C3CCC4=C(CC(F)C(=O)C4)C3CCC12C` (stereo unspecified) here?
Answer: The Potency was “inactive”.

Question: For `COC(=O)c1c(CCl)noc1C(=O)NC(C)C`, which Potency is on record?
Answer: Its Potency is 10 µM (active).

Question: For `CNN/C(N=Cc1ccc([N+](=O)[O-])s1)=N\S(=O)(=O)c1cc(C)c(Cl)cc1SCc1ccccc1`, which Potency is on record?
Answer: The Potency was “inactive”.

Question: Which Potency does the source give for `C=CCOC(=O)N1CCC2CC1c1cc(-c3ccc(OC)cc3)ccc12` (stereo unspecified) here?
Answer: Its Potency is “inactive”.

Question: Which Potency does the source give for `CC(C)(C)c1nnc2sc(SCC(O)=C(C#N)c3nc4ccccc4[nH]3)nn2c1=O` here?
Answer: The Potency was “inactive”.

Question: Which Potency does the source give for `Cc1ccc(S(=O)(=O)N2CCC(C(=O)N3CCCCCCC3)CC2)cc1` here?
Answer: Its Potency is “inactive”.

Question: Which Potency does the source give for `COc1cc(/C=N\NC(=O)c2nonc2N)c(OC)cc1Br` here?
Answer: The Potency was 7.94 µM (active).

Question: Which Potency does the source give for `CCN1/C(=C\c2ccc3ccccc3[n+]2CC)Sc2cc(C)ccc21` here?
Answer: The Potency was 3.55 µM (active).

Question: For `C[C@H](O)[C@@H]1C(=O)N2CCc3ccc(N4CCOCC4)cc3[C@@H]2C[C@@H]1N(C)C(=O)C(C)(C)C`, which Potency is on record?
Answer: The Potency was “inactive”.

Question: For `C[C@@H]1ON(C)[C@H]2C[C@H]3c4cc(N5CCN(C)CC5)ccc4CCN3C(=O)[C@@H]12`, which Potency is on record?
Answer: Its Potency is “inactive”.

Question: Which Potency does the source give for `Cc1ccc2c(c1)C1CN(C)CCC1N2C(=S)Nc1ccc(OC(F)F)cc1` (stereo unspecified) here?
Answer: The Potency was “inactive”.

Question: Which Potency does the source give for `CC(=O)Oc1ccc(OC(C)=O)c2c1C1C=CC2CC1` here?
Answer: The Potency was “inactive”.

Question: For `O=C1c2ccccc2C(=O)N1Cc1cc(-c2ccccc2Cl)no1`, which Potency is on record?
Answer: The Potency was “inactive”.

Question: For `c1ccc(CCc2ccccn2)cc1`, which Potency is on record?
Answer: Its Potency is “inactive”.

Question: With `CCc1ccc(OCC2c3cc(OC)c(OC)cc3CCN2C(C)=O)cc1` (stereo unspecified) as the molecule, how does the Potency read?
Answer: Its Potency is “inactive”.

Question: For `O=C1/C(=C\c2ccc(O)cc2)CCC1CNc1ccc(Cl)cc1` (stereo unspecified), which Potency is on record?
Answer: Its Potency is “inactive”.

Question: With `C=CCCC(=O)N1C[C@H]2CON(C)[C@H]2C[C@H]1c1cccc(Nc2ccccc2)c1` as the molecule, how does the Potency read?
Answer: Its Potency is “inactive”.

Question: With `CCN(CC)S(=O)(=O)c1ccc(-c2cn3ccc(C)cc3n2)cc1` as the molecule, how does the Potency read?
Answer: Its Potency is “inactive”.

Question: For `C[C@H](NC(=O)[C@@H]1Cc2ccccc2CN1C(=O)OC(C)(C)C)C(=O)NC1CCCC1`, which Potency is on record?
Answer: Its Potency is “inactive”.

Question: Which Potency does the source give for `CCCCN(C(=O)CSCc1ccc(C)cc1)c1c(N)n(Cc2ccccc2)c(=O)[nH]c1=O` here?
Answer: The Potency was “inactive”.

Question: Which Potency does the source give for `N/C(=N\OC(=O)c1ccc([N+](=O)[O-])cc1)c1ccccn1` here?
Answer: Its Potency is “inactive”.

Question: For `COc1ccc(OC)c(/C=C/C(=O)OCC(=O)Nc2ccc3c(c2)OCCO3)c1`, which Potency is on record?
Answer: The Potency was “inactive”.

Question: Which Potency does the source give for `O=C(CCNC(=O)c1ccc(Cl)cc1)NC1CCCc2ccccc21` (stereo unspecified) here?
Answer: Its Potency is 5.62 µM (active).

Question: With `COn1c(-c2ccc(Cl)cc2Cl)nc2ncccc21` as the molecule, how does the Potency read?
Answer: The Potency was “inactive”.

Question: For `O=C(NCCCN1CCOCC1)c1ccc2c(c1)N(Cc1cccc(F)c1)C(=O)c1ccccc1S2`, which Potency is on record?
Answer: The Potency was “inactive”.
